From PubChem BioAssay
SMARCA2 act: activators of SMARCA2 function. activation, % at 9.1 µM. MG213 cells, MMTV-luciferase reporter, dexamethasone, overnight. 370,000 compounds, 1% hits. AID 652017; in the data active = activation above about 7.8%
DAX1 inh-1: inhibitors of human orphan nuclear receptor DAX1 (NR0B1). P51843. HEK293 Gal4-DAX1 luciferase reporter, luminescence. inhibition, % at 6.75 µM. 340,000 compounds, 0.99% hits. AID 504766;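 active = inhibition above the mean over all tested compounds plus 3 SD, cut at about 4.2% in these data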;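 also: inhibition shows as a rise in luminescence from relieved DAX1 repression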
hcDAF12 agonist: activators of H. contortus DAF-12 nuclear receptor; HEK293 hcDAF-12 lit1-tk-luc reporter, luminescence; 0% DMSO, 100% Δ7-dafachronic acid; activation, % at 6.8 µM; 370,000 compounds, 1.4% hits;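 active = activation above the mean of all tested compounds plus 3 SD, cut at about 5.5% in these data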
ssDAF-12 act: S. stercoralis DAF-12 activation, primary screen; HEK293 ssDAF-12/GRIP1 lit1-tk-luc reporter, luminescence; % of 3 µM dafachronic acid response; activation, % at 6.8 µM; 370,000 compounds, 1% hits;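 active = activation above the mean over all tested compounds plus 3 SD, cut at about 0.9% in these data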
hgDAF12 agonist: activates the H. glycines DAF-12 receptor ligand-binding domain; HEK293 GAL4-hgDAF12 UAS-luciferase reporter, agonist luminescence; normalized to butyrate control; 370,000 compounds, 1.8% hits; activation, % at 6.8 µM;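 active = activation above a cutoff set at the mean of all screened compounds plus 3 SD, cut at about 10% in these data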
DAX1 inh-2: blocks DAX1 repression of SF-1 activated StAR promoter; HEK293T StAR-luciferase reporter, SF-1/DAX-1 repression relief; inhibition, % at 6.8 µM; 370,000 compounds, 1.1% hits;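 active = inhibition above the mean over all tested compounds plus 3 SD, cut at about 3.6% in these data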;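 also: higher inhibition means more luminescence from relief of DAX-1 repression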
DAX1 conf: NR0B1 (human) inhibition, confirmation; shares compounds with DAX1 inh-2; HEK293T StAR-promoter luciferase reporter, SF-1/DAX-1 repression; inhibition, % at 6.8 µM; 2,400 compounds, 87% hits;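 active = inhibition above the average of every tested compound plus 3 SD, cut at about 3.8% in these data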;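 also: active compounds raise luminescence by relieving repression of the StAR reporter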
Target sequence (P51843 whole entry, looked up): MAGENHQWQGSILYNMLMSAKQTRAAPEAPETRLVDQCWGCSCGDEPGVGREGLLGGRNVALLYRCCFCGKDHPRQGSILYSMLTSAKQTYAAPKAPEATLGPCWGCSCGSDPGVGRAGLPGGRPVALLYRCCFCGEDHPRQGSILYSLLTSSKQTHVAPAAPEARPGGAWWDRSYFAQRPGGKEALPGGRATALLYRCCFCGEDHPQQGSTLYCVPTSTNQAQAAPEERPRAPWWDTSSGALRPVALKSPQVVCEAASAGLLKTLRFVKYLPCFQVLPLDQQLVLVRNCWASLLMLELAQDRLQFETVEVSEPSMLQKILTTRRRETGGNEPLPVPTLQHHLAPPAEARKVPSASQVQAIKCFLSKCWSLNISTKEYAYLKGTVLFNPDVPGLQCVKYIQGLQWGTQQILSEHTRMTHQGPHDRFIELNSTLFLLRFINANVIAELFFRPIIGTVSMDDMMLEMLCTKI
SF1 AF2mut Luc: counter-screen for DAX1 inhibitors: nonselective inhibitors with SF-1 AF2 mutant; HEK293 StAR-luciferase, luminescence; 2,400 compounds, 78% hits; AID 652136; shares compounds with DAX1 inh-2; inhibition, % at 6.8 µM;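 active = inhibition above the mean of all tested compounds plus 3 SD, cut at about 3% in these data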
SMARCA2 conf: SMARCA2 activation, confirmation screen | shares compounds with SMARCA2 act | MG213 cells, MMTV-luciferase with dexamethasone, luminescence, overnight; MG213 cells expressing E1A, Rb sequestered; DMSO wells 0%, reference activator 100% | activation, % at 9.1 µM | 3,500 compounds, 30% hits | AID 652260;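 active = activation above its plate's cutoff, the mean activation of tested wells plus 3 SD, cut at about 7.9% in these data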
VP16 Luc act: GAL4-VP16 reporter activation counter-screen; 3,500 compounds, 41% hits; shares compounds with SMARCA2 act; activation, % at 9.1 µM; HEK293 GAL4-VP16 pG5luc reporter, luciferase luminescence; scaled: DMSO wells 0%, SAHA wells 100%;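 active = activation above the solvent-only control well mean plus 3 SD, averaged across control plates, cut at about 5.2% in these data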
LXRb hcDAF ctr: LXR-beta agonism as hcDAF-12 counter-screen; shares compounds with hcDAF12 agonist; HEK293 Gal4-LXR tk-luc reporter, luminescence, 24 h; normalized: DMSO 0%, positive control 100%; activation, % at 6.8 µM; 3,400 tested, under 10 active;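 active = mean percent activation of the reporter above a cutoff set as the average over tested compounds plus their standard deviation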
hcDAF12 ag: hcDAF-12 agonism, confirmation assay; 3,400 compounds, 61% hits; HEK293 hcDAF-12 lit1-tk-luc reporter, luminescence; % of Δ7-dafachronic acid response; AID 743032; activation, % at 6.8 µM; shares compounds with hcDAF12 agonist;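 active = mean activation across triplicate tests above the threshold derived from the earlier primary screen, cut at about 5.5% in these data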
hgDAF12 conf: hgDAF-12 agonism, confirmation assay | shares compounds with hgDAF12 agonist | HEK293 GAL4-hgDAF12 luciferase reporter, agonist mode; percent of butyrate response | activation, % at 6.8 µM | 3,300 compounds, 80% hits | AID 743050;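 active = mean activation over triplicate wells above the hit cutoff derived from the earlier primary screen, cut at about 11% in these data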
LXR ag 2: counter-screen for DAF-12 agonists: agonists of human LXR-beta | HEK293 Gal4-LXR luciferase reporter, 24 h | activation, % at 6.8 µM | shares compounds with hgDAF12 agonist | AID 743051 | 3,300 tested, under 10 active;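 active = mean activation of the triplicate above a set limit carried over from the primary screen, none filed active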
A number is an active result. A selection: hits, their analogues and other compounds. The true share with any hit is near 4.8%.

`CSc1cccc(NC(=S)NN/C(=N/S(=O)(=O)c2ccccc2)N2CCCC2)c1` gave SMARCA2 act inactive, hcDAF12 agonist inactive, ssDAF-12 act inactive, hgDAF12 agonist inactive and DAX1 inh-2 inactive.
O=C(N[C@H](C(=O)N1CCC[C@H]1C(=O)NCc1ccccc1)C1CCCCC1)c1ccc(Cl)cc1Cl was read as SMARCA2 act inactive, hcDAF12 agonist inactive, ssDAF-12 act inactive, hgDAF12 agonist inactive and DAX1 inh-2 inactive.
For CC1(c2nnnn2Cc2ccccc2)CN(S(C)(=O)=O)CC(=O)N1Cc1cccs1 (configuration not stated) the results were SMARCA2 act inactive, hcDAF12 agonist inactive, ssDAF-12 act inactive, hgDAF12 agonist inactive and DAX1 inh-2 inactive.
For COC(=O)C1CN(Cc2ccc(OC)cc2)CCS(=O)(=O)N1Cc1cn(Cc2ccc(C)cc2)nn1 (configuration not stated) the results were SMARCA2 act inactive, hcDAF12 agonist inactive, ssDAF-12 act inactive, hgDAF12 agonist inactive and DAX1 inh-2 inactive.
For O=C1C(C=Nc2ccc(F)cc2)=C(O)c2ccccc21 the results were SMARCA2 act inactive, DAX1 inh-1 inactive, hcDAF12 agonist 8.9, ssDAF-12 act inactive, hgDAF12 agonist 22, DAX1 inh-2 5.3, DAX1 conf 19, SF1 AF2mut Luc 8.7, LXRb hcDAF ctr inactive, hcDAF12 ag 9.5, hgDAF12 conf 20 and LXR ag 2 inactive.
Cc1cc(C(=O)CN2C(=O)NC3(CCCCC3C)C2=O)c(C)n1Cc1cccs1 (configuration not stated) was read as SMARCA2 act inactive, DAX1 inh-1 inactive, hcDAF12 agonist inactive, ssDAF-12 act inactive, hgDAF12 agonist 15, DAX1 inh-2 5.0, DAX1 conf 9.6, SF1 AF2mut Luc 5.5, hgDAF12 conf 10 and LXR ag 2 inactive.
Screening CNc1cc(-c2cccc(N(C)C)c2)ncn1 returned SMARCA2 act inactive, hcDAF12 agonist inactive, ssDAF-12 act 1.3, hgDAF12 agonist 18.4, DAX1 inh-2 7.2, DAX1 conf 16.4, SF1 AF2mut Luc 5.9, hgDAF12 conf 14.9 and LXR ag 2 inactive.
For C/C(=N\NC(=O)c1ccc2ccccc2c1)c1cccs1 the results were SMARCA2 act inactive, DAX1 inh-1 inactive, hcDAF12 agonist inactive, ssDAF-12 act inactive, hgDAF12 agonist 13, DAX1 inh-2 9.8, DAX1 conf 7.5, SF1 AF2mut Luc 5.0, hgDAF12 conf 21 and LXR ag 2 inactive.
